Assay results: the supplement of paper PMC8728848
This excerpt belongs to a sample that is enriched for the strongest signals.

Tests used:
Experiment in all cases: glycan array binding signal (z-score within array); higher = stronger binding
Gal(a1-4)Gal(b1-4)Glc = conditions: glycan notation: IUPAC condensed, linker removed
How it was run: (§1)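 Glycan array data came from 3228 arrays in the Consortium for Functional Glycomics database, and only arrays with an available protein sequence were kept. Glycan names were put into IUPAC-condensed notation, and columns mapping to the same glycan were averaged. The binding signal is a within-array Z-score, averaged across arrays of one protein sequence run at different concentrations or buffers and across linkers. A negative Z-score can be read as non-binding.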

[1] = tested on: Gal(b1-3)GalNAc(b1-3)Gal(b1-4)Glc; conditions: glycan notation: IUPAC condensed, linker removed
How it was run: as §1

Gal(a1-4)GlcNAc = conditions: glycan notation: IUPAC condensed, linker removed
How it was run: as §1

[2] = tested on: Gal(b1-3)GalNAc(a1-3)[Fuc(a1-2)]Gal(b1-4)GlcNAc; conditions: glycan notation: IUPAC condensed, linker removed
How it was run: as §1

Gal(a1-4)Gal(b1-4)GlcNAc = conditions: glycan notation: IUPAC condensed, linker removed
How it was run: as §1

Gal(a1-6)Glc = conditions: glycan notation: IUPAC condensed, linker removed
How it was run: as §1

Gal(b1-2)Gal = conditions: glycan notation: IUPAC condensed, linker removed
How it was run: as §1

[3] = tested on: Gal(b1-3)GalNAc(b1-3)Gal(a1-4)Gal(b1-4)Glc; conditions: glycan notation: IUPAC condensed, linker removed
How it was run: as §1

[4] = tested on: Gal(b1-3)Gal(b1-4)GlcNAc(b1-2)Man(a1-3)[Gal(b1-3)Gal(b1-4)GlcNAc(b1-2)Man(a1-6)]Man(b1-4)GlcNAc(b1-4)GlcNAc; conditions: glycan notation: IUPAC condensed, linker removed
How it was run: as §1

Gal(b1-3)GalNAc(b1-3)Gal = conditions: glycan notation: IUPAC condensed, linker removed; mutation: R125K
How it was run: as §1

Chain of PILRb (Mus musculus), Q2YSF2 (Q2YSF2 entry or part of it): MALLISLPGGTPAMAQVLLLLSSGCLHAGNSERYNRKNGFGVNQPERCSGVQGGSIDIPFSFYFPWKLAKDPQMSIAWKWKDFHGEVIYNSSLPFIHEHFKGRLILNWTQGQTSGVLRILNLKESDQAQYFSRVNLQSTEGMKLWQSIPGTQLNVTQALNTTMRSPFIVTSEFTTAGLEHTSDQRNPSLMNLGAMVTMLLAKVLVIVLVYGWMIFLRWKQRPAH
Chain of CHI3L1 (Homo sapiens), P36222 (P36222 whole entry): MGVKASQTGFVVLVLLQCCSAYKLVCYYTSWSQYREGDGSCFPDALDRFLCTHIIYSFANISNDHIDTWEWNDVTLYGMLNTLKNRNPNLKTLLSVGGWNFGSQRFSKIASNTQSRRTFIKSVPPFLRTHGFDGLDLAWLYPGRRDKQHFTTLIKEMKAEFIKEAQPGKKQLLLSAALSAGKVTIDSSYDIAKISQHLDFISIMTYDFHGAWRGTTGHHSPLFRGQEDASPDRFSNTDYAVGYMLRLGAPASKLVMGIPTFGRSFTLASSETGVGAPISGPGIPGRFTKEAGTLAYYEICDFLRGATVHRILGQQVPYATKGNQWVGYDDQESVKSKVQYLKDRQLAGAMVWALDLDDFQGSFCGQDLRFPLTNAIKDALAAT
Chain of 6RG (Lolium perenne) (chain, as listed by the source): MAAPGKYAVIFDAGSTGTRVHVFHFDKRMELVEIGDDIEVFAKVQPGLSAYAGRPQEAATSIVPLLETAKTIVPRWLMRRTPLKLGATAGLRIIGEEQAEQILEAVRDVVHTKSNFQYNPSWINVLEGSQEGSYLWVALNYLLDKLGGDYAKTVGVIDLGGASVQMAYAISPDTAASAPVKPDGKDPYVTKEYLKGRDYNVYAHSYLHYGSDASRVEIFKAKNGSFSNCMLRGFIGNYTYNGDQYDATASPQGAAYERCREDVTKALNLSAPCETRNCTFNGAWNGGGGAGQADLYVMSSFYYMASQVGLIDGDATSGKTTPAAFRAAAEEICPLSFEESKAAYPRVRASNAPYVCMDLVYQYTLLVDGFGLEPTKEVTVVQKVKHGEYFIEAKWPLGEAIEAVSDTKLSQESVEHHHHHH
Chain of CHT (Homo sapiens) (chain, as listed by the source): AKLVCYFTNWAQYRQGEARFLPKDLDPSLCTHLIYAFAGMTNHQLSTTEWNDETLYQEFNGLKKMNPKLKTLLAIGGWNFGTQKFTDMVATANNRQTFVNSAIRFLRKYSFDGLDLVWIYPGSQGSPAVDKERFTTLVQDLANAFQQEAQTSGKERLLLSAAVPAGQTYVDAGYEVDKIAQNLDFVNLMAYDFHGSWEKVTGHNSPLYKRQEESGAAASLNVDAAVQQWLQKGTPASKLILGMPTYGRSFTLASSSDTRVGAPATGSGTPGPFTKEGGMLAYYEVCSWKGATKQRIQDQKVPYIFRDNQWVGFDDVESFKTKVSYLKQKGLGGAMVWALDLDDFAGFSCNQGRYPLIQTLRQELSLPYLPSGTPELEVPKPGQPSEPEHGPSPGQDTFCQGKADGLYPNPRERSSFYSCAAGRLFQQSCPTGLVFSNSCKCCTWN
Chain of Regenerating Gene IV (Homo sapiens), Q9BYZ8 (Q9BYZ8 whole entry, looked up): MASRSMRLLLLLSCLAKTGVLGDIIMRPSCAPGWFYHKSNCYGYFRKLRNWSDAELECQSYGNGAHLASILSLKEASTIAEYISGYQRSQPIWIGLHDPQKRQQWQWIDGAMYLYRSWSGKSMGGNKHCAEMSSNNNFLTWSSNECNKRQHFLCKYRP
Chain of PILRa (Mus musculus), Q2YSF3 (Q2YSF3 entry or part of it): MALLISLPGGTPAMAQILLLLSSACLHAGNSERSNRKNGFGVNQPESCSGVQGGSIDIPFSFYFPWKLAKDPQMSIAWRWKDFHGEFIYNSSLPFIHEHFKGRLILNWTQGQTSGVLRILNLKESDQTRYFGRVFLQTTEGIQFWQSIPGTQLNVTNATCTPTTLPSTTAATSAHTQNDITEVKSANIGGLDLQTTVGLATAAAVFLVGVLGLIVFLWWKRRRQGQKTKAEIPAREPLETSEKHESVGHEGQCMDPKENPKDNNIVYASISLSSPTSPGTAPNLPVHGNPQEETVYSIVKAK
Chain of C3b (Homo sapiens), P01024 (P01024 23-667): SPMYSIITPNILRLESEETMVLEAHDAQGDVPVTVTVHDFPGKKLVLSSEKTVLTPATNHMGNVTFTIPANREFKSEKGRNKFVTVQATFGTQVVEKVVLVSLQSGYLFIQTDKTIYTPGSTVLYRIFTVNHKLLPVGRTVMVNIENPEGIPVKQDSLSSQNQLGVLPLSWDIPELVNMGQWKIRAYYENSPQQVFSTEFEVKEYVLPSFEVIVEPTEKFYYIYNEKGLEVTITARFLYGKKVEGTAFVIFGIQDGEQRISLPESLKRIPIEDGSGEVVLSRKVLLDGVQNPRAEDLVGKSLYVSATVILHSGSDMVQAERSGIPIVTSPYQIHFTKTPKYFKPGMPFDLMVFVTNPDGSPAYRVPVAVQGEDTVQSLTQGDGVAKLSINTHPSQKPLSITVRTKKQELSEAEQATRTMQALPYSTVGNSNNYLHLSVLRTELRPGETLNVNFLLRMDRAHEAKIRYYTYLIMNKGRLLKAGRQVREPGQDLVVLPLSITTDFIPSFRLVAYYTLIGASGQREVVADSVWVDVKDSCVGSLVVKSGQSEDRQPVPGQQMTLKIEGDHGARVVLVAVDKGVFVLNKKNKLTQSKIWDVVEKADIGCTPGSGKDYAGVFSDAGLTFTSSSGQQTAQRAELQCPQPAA

6RG (Lolium perenne)
glycan array binding signal (z-score) (Gal(a1-4)Gal(b1-4)Glc): 6.7
glycan array binding signal (z-score) [1]: 6.16

CHT (Homo sapiens)
glycan array binding signal (z-score) (Gal(a1-4)GlcNAc; mutation: D138V, E140I): 0.017

PILRa (Mus musculus), Q2YSF3
glycan array binding signal (z-score) [2]: -0.192

C3b (Homo sapiens), P01024
glycan array binding signal (z-score) (Gal(a1-4)GlcNAc): -0.904

CHI3L1 (Homo sapiens), P36222
glycan array binding signal (z-score) (Gal(a1-4)Gal(b1-4)GlcNAc): -0.117
glycan array binding signal (z-score) (Gal(a1-6)Glc): -0.088
glycan array binding signal (z-score) (Gal(b1-2)Gal): -0.006

Regenerating Gene IV (Homo sapiens), Q9BYZ8
glycan array binding signal (z-score) [3]: -0.44

HARE (Homo sapiens), Q8WWQ8
glycan array binding signal (z-score) (Gal(b1-2)Gal): -0.074

PILRb (Mus musculus), Q2YSF2
glycan array binding signal (z-score) (Gal(a1-4)Gal(b1-4)Glc): 0.026
glycan array binding signal (z-score) (Gal(b1-2)Gal): -0.075
glycan array binding signal (z-score) [4]: 0.382

Siglec-8 (Homo sapiens), Q9NYZ4
glycan array binding signal (z-score) (Gal(a1-4)Gal(b1-4)Glc; mutation: R125K): 0.026
glycan array binding signal (z-score) [4]: -0.073
glycan array binding signal (z-score) (Gal(b1-3)GalNAc(b1-3)Gal): -0.035
